Only some compounds are listed: those with a hit (about 5.7% of all), similar ones and a draw of the others.
DAX1 inh-1 = DAX1 (NR0B1) inhibitors on StAR promoter, primary screen, cell-based, luminescence, SF-1 (NR5A1), full-length DAX-1; HEK293T StAR-luciferase reporter, SF-1/DAX-1 repression relief; inhibition, % at 6.8 µM; 1.1% of 370,000 active; AID 652010, 2013;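 active = inhibition above the mean over all tested compounds plus 3 SD, cut at about 3.6% in these data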;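 note: 0% = DAX-1 cells with DMSO and 100% = cells lacking DAX-1 with DMSO; higher inhibition means more luminescence from relief of DAX-1 repression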
ssDAF12 agonist = S. stercoralis DAF-12 nuclear receptor activators, primary screen, cell-based, luminescence, HEK293, GRIP1 co-expression, lit1-tk-luc; 1% of 370,000 active; activation, % at 6.8 µM; AID 652126, 2013; HEK293 ssDAF-12/GRIP1 lit1-tk-luc reporter; % of 3 µM dafachronic acid response; Nuclear hormone receptor DAF-12 (Strongyloides stercoralis);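 active = activation above the mean over all tested compounds plus 3 SD, cut at about 0.9% in these data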;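 note: 0% = DMSO-only wells and 100% = 3 µM delta7-dafachronic acid wells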
hcDAF-12 act = H. contortus DAF-12 nuclear receptor activators, primary screen, cell-based, luminescence, HEK293, lit1-tk-luc reporter. HEK293 hcDAF-12 lit1-tk-luc reporter; 0% DMSO, 100% Δ7-dafachronic acid. activation, % at 6.8 µM. 1.4% of 370,000 active. AID 652067, 2013;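 active = activation above the mean of all tested compounds plus 3 SD, cut at about 5.5% in these data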;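 note: 100% = response to 3 µM Δ7-dafachronic acid high control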
AHR activator = AHR activators, primary screen, cell-based, luminescence, luciferase reporter, human; Aryl hydrocarbon receptor (Homo sapiens), P35869; AHR-responsive luciferase reporter cells; activation, % at 5 µM; 2.5% of 320,000 active; AID 2796, 2010; in the data active = activation above about 47%;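 note: 0% = vehicle wells and 100% = reference agonist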
DAX1 inh-2 = DAX1 (NR0B1) inhibitors, primary screen, cell-based, HEK293, Gal4-DAX1, luciferase luminescence. Nuclear receptor subfamily 0 group B member 1 (Homo sapiens), P51843. 0.99% of 340,000 active. HEK293 Gal4-DAX1 luciferase reporter. inhibition, % at 6.75 µM;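 active = inhibition above the mean over all tested compounds plus 3 SD, cut at about 4.2% in these data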;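 note: 0% = DAX1-transfected cells with DMSO and 100% = empty-vector control cells with DMSO; inhibition shows as a rise in luminescence from relieved DAX1 repression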
Target sequence (P51843 207-470 limits assumed): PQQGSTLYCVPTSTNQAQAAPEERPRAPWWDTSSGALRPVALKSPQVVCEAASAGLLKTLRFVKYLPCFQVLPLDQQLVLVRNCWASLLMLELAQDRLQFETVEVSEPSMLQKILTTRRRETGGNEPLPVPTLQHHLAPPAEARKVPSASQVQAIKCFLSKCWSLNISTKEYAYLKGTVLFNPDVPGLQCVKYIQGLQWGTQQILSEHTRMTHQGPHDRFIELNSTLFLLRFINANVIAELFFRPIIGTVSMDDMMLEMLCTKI
hgDAF12 agonist = H. glycines DAF-12 receptor agonists, primary screen, cell-based, luminescence, HEK293, GAL4 fusion, UAS-luciferase. Nuclear hormone receptor DAF-12 (Heterodera glycines), GAL4 fusion. HEK293 GAL4-hgDAF12 UAS-luciferase reporter, agonist luminescence; normalized to butyrate control. activation, % at 6.8 µM. 1.8% of 370,000 active;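 active = activation above a cutoff set at the mean of all screened compounds plus 3 SD, cut at about 10% in these data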;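 note: 0% = DMSO wells and 100% = sodium butyrate wells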
Starred values were filed as active, the others as inactive; . = not tested or not shown.

SMILES	DAX1 inh-1	ssDAF12 agonist	hcDAF-12 act	AHR activator	DAX1 inh-2	hgDAF12 agonist
CCOC(=O)N1CCN(C(=O)C[C@H]2C[C@@]3(C(=O)OC)C(=C[C@H](C(C)(C)C)O[C@@H]3C)N(Cc3ccco3)C2=O)CC1	1	-1	-1	.	.	0
COc1cc(C2N=C(c3ccccc3)NO2)cc(Br)c1O (centres undefined)	0	0	1	65*	-1	4
CCC(NC(=O)c1cc(COc2ccc(Cl)cc2OC)on1)c1ccncc1 (centres undefined)	-1	0	1	47	1	12*
O=C(C[n+]1cc(-c2ccc(Cl)cc2)n2c1CCC2)Nc1nc(-c2ccccc2)cs1	0	0	0	13	4.8*	5
O=C1N=c2ccc(Br)cc2=C1c1sc(=O)[nH]c1O	.	.	.	64*	.	.
O=C(/C(=C/O)N=Nc1cccc(C(F)(F)F)c1)c1ccccc1	0	-2	-1	75*	0	2
CN(C)CC#Cc1cccc(-c2nc(C(=O)O)cc3c2[C@@H](CCO)N(S(=O)C(C)(C)C)C3)c1 (some centres undefined)	0	-1	-1	.	.	1
COc1cc2ccccc2cc1C(=O)Nc1ccc(N2CCN(C(=O)C(C)C)CC2)cc1	-1	-1	-1	40	0	2
O=C(Cc1c[nH]c2ccccc12)Nc1nc2ccccc2[nH]1	1	1.9*	3	91*	2	6
O=C(CCNC(=O)c1ccccc1Cl)NCCCSc1ccccc1	0	-1	-1	2	0	0
CC(=O)/C=C1/C(=O)Nc2ccccc21	0	0	6.0*	13	0	2
COc1ccccc1C(=O)NC(=O)COC(=O)Cn1cnc2c1c(=O)n(C)c(=O)n2C	0	-1	2	-1	1	2
CCCCNC(=O)C1CCN(S(=O)(=O)N2CCCCCC2)CC1	0	0	5.9*	0	-1	0
O=C1CC(=O)N(c2cccc(F)c2)N1	0	0	-1	3	6.0*	1
O=C(N/N=C/c1ccc(O)cc1)c1cc(-c2ccc3c(c2)OCO3)n[nH]1	2	-1	-1	76*	0	5
O=c1c2ccc([N+](=O)[O-])c3cccc(c32)c2nc3ccccc3n12	.	.	.	50*	.	.
CC(NC(=O)/C(=C/c1ccc2c(c1)OCO2)NC(=O)c1cccc([N+](=O)[O-])c1)C(=O)O (centres undefined)	0	-1	0	2	1	-1
CCOCc1c(C(=O)N2CCN(CC(=O)Nc3ccc(F)cc3)CC2)oc2ccccc12	0	1.2*	4	.	-1	1
COc1cccc(-c2cc(C(=O)NCC3CCCO3)on2)c1 (centres undefined)	1	0	4	4	1	11*
CC(C)c1ccc(C2NC(=S)NC3=C2C(=O)CC(C)(C)C3)cc1 (centres undefined)	0	-1	-3	8	-1	0
Cc1ccc(NC(=O)Nc2cc(S(C)(=O)=O)ccc2Cl)cc1	1	-1	-1	47*	3	2
O=C(Nc1nc(-c2ccc3c(c2)OCO3)cs1)C1CC1	3	1	3	4	2	11*
Cc1ccc(Cc2c(-c3ccccc3)nc3ccc(Br)cn23)cc1	2	0	2	.	0	7
COc1ccc(/C=N/NC(=O)CSCC(=O)Nc2ccccc2)cc1	0	0	4	0	5.0*	-1
CCCN(C(=O)c1cn(C)c(=O)c2ccccc12)c1ccccc1C	0	-1	-2	3	-1	-1
SMILES	DAX1 inh-1	ssDAF12 agonist	hcDAF-12 act	AHR activator	DAX1 inh-2	hgDAF12 agonist
COc1ccc(C(=O)CC(=O)c2ccccc2O)cc1	2	0	5	8	2	11*
Fc1ccccc1CNC(=S)Nc1cccc(C(F)(F)F)c1	-1	-2	-2	3	-2	0
COC(=O)c1ccccc1NS(=O)(=O)c1ccc2c3c(cccc13)C(=O)N2	0	-2	-1	-2	0	0
CCOc1ccc2c(c1)ncn2Cc1ccccc1	1	-1	0	7	4.7*	0
COc1ccc2oc(=O)c(/C(C)=N/Nc3ccccc3)cc2c1	0	-1	-1	61*	-1	-1
CCOC(=O)c1[nH]c(C)c(C(=O)OCc2ccc(C)cc2)c1C	0	-1	1	7	-2	0
O=C(O)C1CC2C3CC(C(=O)O)C(C3)C2C1 (centres undefined)	-1	-1	-1	.	2	0
CCN(CC)CC(=O)Nc1ccc([N+](=O)[O-])cc1	0	-1	-1	2	0	-2
O=C(c1ccc(Cl)cc1)c1cnc(-c2ccc(Cl)cc2)s1	0	-1	0	-2	0	1
CC1CCN(C2CCN(S(=O)(=O)c3ccc(C(F)(F)F)cc3)CC2)CC1	0	-1	0	10	-1	0
NNc1nc(-c2ccccc2)cc(-c2ccc(Br)cc2)n1	-1	-1	-1	69*	1	-1
CC(=O)N1CCN(S(=O)(=O)c2cccc(C(=O)NCc3ccc(F)cc3)c2)CC1	0	-1	0	-1	-1	-1
Cc1cc2c(cc1C)NC(=O)CC(C(F)(F)C(F)(F)C(F)(F)F)=N2	0	-1	-2	15	4.7*	2
CC(C)C1CC(C(F)(F)F)n2nc(C(=O)O)cc2N1 (centres undefined)	0	-2	0	-2	-1	1
CC(=O)CCC(=O)OCC(=O)Nc1ccc(SC(F)F)cc1	0	-2	-1	4	-1	0
COc1ccc2c(C)c(CC(=O)N3C[C@H]4C[C@@H](C3)c3cccc(=O)n3C4)c(=O)oc2c1OC	0	-1	0	1	2	0
O=C(CC1NCCNC1=O)Nc1ccccc1 (centres undefined)	0	-1	0	-1	0	4
Cc1ccc(NC(=O)c2cc(-c3ccc(F)cc3)on2)cc1C	0	-2	-2	-4	6.1*	1
Cc1ccc(C(=O)Nc2ccncc2)c(Cl)c1	-1	-1	-1	-2	-2	2
CSc1ncc(Cl)c(C(=O)Nc2cccc3ccccc23)n1	0	-1	3	5	2	4
COc1cccc(OCc2cc(C(=O)N(Cc3ccccc3)CC3CC3)no2)c1	-2	-1	5	1	0	2

Compound activity deposited in PubChem by The Scripps Research Institute Molecular Screening Center.
